Results from PubChem BioAssay (Tox21).
Results filed as inconclusive are left out. Activity calls are given as the source filed them. Unless noted, calls come from the whole dose curve.

Columns and labels:
[1] = molecular target: Gonadotropin-releasing hormone receptor (Homo sapiens) (UniProt P30968); experiment: Human gonadotropin-releasing hormone receptor (GnRHR) small molecule agonists, calcium flux assay in GnRHR-HEK293 cells (AID 1920063); note: nearly all actives have a fitted effect of over 35% in size
Gonadotropin-releasing hormone receptor (Homo sapiens), sequence (P30968 whole entry, looked up): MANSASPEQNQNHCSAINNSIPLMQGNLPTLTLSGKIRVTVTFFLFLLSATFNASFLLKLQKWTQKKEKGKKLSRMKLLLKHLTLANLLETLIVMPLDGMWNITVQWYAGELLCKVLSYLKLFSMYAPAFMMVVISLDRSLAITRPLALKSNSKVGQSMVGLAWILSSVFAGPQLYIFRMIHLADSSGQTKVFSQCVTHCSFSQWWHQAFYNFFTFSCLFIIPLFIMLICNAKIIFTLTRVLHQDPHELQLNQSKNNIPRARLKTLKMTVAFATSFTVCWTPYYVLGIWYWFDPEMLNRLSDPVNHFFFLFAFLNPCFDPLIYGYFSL
How it was run: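 HEK293 cells stably expressing human GnRHR were plated 18 h at 37 °C, loaded with calcium dye 1 h at 37 °C, then given compound in agonist mode; fluorescence (Ex/Em 480/540) read kinetically for 3 min at 1 s intervals.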

[2] = molecular target: KiSS-1 receptor (Homo sapiens) (UniProt Q969F8); experiment: Human kisspeptin (KISS1R) small molecule agonists, calcium flux assay in KISS1R-HEK293 cells (AID 1920064; active = well fitted activation curve with a large enough effect in the repeat runs)
KiSS-1 receptor (Homo sapiens), sequence (Q969F8 whole entry, looked up): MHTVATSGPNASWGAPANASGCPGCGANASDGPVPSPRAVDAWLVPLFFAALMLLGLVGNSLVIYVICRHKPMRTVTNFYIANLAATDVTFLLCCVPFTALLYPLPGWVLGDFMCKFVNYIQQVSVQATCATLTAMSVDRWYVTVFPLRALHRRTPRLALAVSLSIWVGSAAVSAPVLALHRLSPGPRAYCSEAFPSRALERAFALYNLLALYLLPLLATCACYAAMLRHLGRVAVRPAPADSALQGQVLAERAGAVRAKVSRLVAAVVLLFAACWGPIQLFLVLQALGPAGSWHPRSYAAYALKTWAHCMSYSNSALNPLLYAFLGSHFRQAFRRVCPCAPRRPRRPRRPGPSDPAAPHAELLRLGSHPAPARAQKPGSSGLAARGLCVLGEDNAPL
How it was run: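 HEK293 cells stably expressing human KISS1R were plated 18 h at 37 °C, loaded with calcium dye for 1 h at 37 °C, then given compound by pin tool. Fluorescence (Ex/Em 480/540) was read kinetically for 3 min.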

[3] = G protein-coupled receptor (GPCR) small molecule agonists, calcium flux assay: HEK293 wild type cell line counter screen (AID 1920065); note: potency is the fitted concentration of half-maximal effect
How it was run: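 Cells were plated and cultured 18 h at 37 C/5% CO2, then loaded with calcium dye for 1 h at 37 C. Compounds in DMSO were pin-transferred in agonist mode, and fluorescence (Ex/Em 480/540) was read kinetically for 3 min at 1 s intervals.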

[4] = p53 small molecule agonists, cell-based qHTS assay with human liver microsomes (AID 1963577);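 note: p53 response element beta-lactamase reporter cells with liver microsomes plus NADPH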
How it was run: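 Metabolically competent format: test substances, human liver microsomes and NADPH (both 0.5 mg/mL final) incubated with p53RE-bla cells 16 h at 37 C. Beta-lactamase reporter signal then quantified by fluorescence.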

[5] = p53 small molecule agonists, cell-based qHTS assay with rat liver microsomes (AID 1963578)
How it was run: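 Each plate received p53RE-bla cells, then compound, then rat liver microsomes and NADPH (both 0.5 mg/mL final). Plates were held 16 h at 37 C, and beta-lactamase activity was detected with LiveBLAzer over 2 h.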

[6] = p53 small molecule agonists, cell-based qHTS assay with human liver microsomes: qHTS cell viability counter screen (AID 1963579); note: nearly all actives have a fitted effect of over 45% in size; note: potency is the fitted concentration of half-maximal effect
How it was run: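 Tox21 library compounds, delivered from DMSO stocks, were tested on p53RE-bla cells together with 0.5 mg/mL human liver microsomes and 0.5 mg/mL NADPH (final) over 16 h at 37 C; CellTiter-Glo luminescence served as the cytotoxicity measure.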

[7] = p53 small molecule agonists, cell-based qHTS assay with rat liver microsomes: qHTS cell viability counter screen (AID 1963580); note: nearly all actives have a fitted effect of over 45% in size; note: potency is the fitted concentration of half-maximal effect
How it was run: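 p53RE-bla HCT-116 cells were exposed 16 h at 37 C to compounds with rat liver microsomes (0.5 mg/mL) and NADPH (0.5 mg/mL). Viability was measured in the same wells as ATP content by CellTiter-Glo luminescence.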

[8] = p53 small molecule agonists, cell-based qHTS assay: qHTS cell viability counter screen (AID 1963581); note: nearly all actives have a fitted effect of over 45% in size; note: potency is the fitted concentration of half-maximal effect
How it was run: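 p53RE-bla HCT-116 cells were exposed to compounds for 16 h at 37 C; after the beta-lactamase FRET read in the same wells, CellTiter-Glo was added and luminescence (intracellular ATP) read after 30 min at room temperature.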

[9] = p53 small molecule agonists, cell-based qHTS assay (AID 1963582; active = well fitted activation curve with a large enough effect in the signal ratio in the repeat runs, not every such curve was filed as active; the % refers to the signal ratio)
How it was run: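 p53RE-bla beta-lactamase reporter cells rested 5 h at 37 C/5% CO2, then received compounds in DMSO by pin transfer and were incubated 16 h at 37 C. LiveBLAzer B/G FRET substrate was loaded for 2 h at room temperature before fluorescence reading.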

[10] = cAMP Responsive Elements (CRE) small molecule agonists, cell-based qHTS assay (AID 1963590)
How it was run: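 CRE-bla HEK 293T cells in DMEM with 10% dialyzed FBS, NEAA, pyruvate and 25 mM HEPES were plated 18 h at 37 C/5% CO2, then exposed to compounds in DMSO for 3 h before LiveBLAzer B/G FRET substrate addition.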

[11] = cAMP Responsive Elements (CRE) small molecule antagonists, cell-based qHTS assay (AID 1963591; active = well fitted inhibition curve with a large enough effect in the signal ratio in the repeat runs, not every such curve was filed as active; the % refers to the signal ratio)
How it was run: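 CRE-bla HEK293T cells were plated 18 h at 37 °C/5% CO2, pinned with compound in DMSO, then stimulated with NKH477 at 0.25 uM final for 3 h. LiveBLAzer B/G FRET substrate was added and plates incubated 2 h at room temperature.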

[12] = molecular target: Beta-2 adrenergic receptor (Homo sapiens) (UniProt P07550); experiment: Adrenergic beta2 receptor (ADRB2) small molecule antagonists, cell-based qHTS assay (AID 1963592); note: series mostly up to about 92 µM; nearly all actives have a fitted effect of over 50% in size
Beta-2 adrenergic receptor (Homo sapiens), sequence (P07550 whole entry, looked up): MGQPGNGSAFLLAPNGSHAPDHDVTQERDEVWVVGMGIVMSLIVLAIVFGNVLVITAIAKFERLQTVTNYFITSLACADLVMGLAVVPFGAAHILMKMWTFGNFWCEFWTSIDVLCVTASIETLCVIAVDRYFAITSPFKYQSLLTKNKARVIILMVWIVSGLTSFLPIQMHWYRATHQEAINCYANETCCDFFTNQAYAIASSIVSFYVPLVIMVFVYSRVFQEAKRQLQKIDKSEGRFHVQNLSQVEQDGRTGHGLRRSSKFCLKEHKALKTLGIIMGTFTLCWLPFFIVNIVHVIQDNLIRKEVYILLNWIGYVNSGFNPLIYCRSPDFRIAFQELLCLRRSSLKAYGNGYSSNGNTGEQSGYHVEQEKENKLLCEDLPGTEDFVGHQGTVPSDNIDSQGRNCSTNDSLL
How it was run: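 Cells (CHO, stable ADRB2 overexpression) incubated 18-20hr at 37C; compounds added from DMSO; agonist mix (1nM isoproterenol, 100uM IBMX, 25uM Ro-20-1724) added; 0.5hr RT; d2-cAMP and anti-cAMP-cryptate added; 1hr RT; 665/615 nm read.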

[13] = molecular target: D(2) dopamine receptor (Homo sapiens) (UniProt P14416); experiment: Dopamine D2 receptor (DRD2) small molecule antagonists, cell-based qHTS assay (AID 1963595; active = well fitted inhibition curve with a large enough effect in the signal ratio in the repeat runs, with a control signal flat; the % refers to the signal ratio)
D(2) dopamine receptor (Homo sapiens), sequence (P14416 whole entry, looked up): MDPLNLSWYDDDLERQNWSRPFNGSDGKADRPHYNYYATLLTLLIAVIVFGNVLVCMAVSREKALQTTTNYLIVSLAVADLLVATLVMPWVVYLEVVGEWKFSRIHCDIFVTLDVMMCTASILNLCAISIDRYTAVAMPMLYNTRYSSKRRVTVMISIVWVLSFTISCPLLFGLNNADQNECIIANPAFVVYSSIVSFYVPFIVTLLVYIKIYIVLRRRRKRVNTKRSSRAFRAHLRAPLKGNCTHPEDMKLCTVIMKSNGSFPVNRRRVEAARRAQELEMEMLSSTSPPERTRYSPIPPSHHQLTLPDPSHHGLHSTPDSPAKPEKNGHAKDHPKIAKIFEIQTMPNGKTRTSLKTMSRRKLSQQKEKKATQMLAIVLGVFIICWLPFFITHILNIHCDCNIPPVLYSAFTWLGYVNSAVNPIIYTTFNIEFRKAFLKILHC
How it was run: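 HEK293 cells stably expressing DRD2 were preincubated with 0.1 mM Ro20-1724, then with compound for 10 min at room temperature. Cells were stimulated with 200 nM NKH477 plus 12 nM quinpirole for 30 min, and cAMP was read by HTRF.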

[14] = molecular target: 5-hydroxytryptamine receptor 2A (Homo sapiens) (UniProt P28223); experiment: 5-hydroxytryptamine receptor 2A (HTR2A) small molecule agonists, cell-based qHTS assay (AID 1963587); note: nearly all actives have a fitted effect of over 30% in size; note: potency is the fitted concentration of half-maximal effect
5-hydroxytryptamine receptor 2A (Homo sapiens), sequence (P28223 whole entry, looked up): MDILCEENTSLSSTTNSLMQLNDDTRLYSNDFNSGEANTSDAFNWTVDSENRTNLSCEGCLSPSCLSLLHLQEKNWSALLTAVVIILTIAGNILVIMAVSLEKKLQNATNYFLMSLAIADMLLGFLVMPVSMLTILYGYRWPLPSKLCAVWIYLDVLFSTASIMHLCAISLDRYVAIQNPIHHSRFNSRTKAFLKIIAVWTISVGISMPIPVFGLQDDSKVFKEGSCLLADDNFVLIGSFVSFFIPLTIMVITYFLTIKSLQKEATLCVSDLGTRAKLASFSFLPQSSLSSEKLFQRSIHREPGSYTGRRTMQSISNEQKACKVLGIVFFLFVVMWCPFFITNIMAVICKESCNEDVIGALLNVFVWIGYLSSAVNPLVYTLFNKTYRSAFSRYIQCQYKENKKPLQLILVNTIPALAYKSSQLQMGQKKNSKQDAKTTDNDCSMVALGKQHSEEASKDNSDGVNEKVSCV
How it was run: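 CHO cells stably expressing human HTR2A, plated 18 h, loaded with calcium dye 1 h at 37 C. Agonist mode: compounds added and intracellular calcium fluorescence recorded kinetically for 2 min at 1 sec intervals.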

[15] = molecular target: Muscarinic acetylcholine receptor M1 (Homo sapiens) (UniProt P11229); experiment: Cholinergic receptor muscarinic 1 (CHRM1) small molecule agonists, cell-based qHTS assay (AID 1963589); note: nearly all actives have a fitted effect of over 35% in size
Muscarinic acetylcholine receptor M1 (Homo sapiens), sequence (P11229 whole entry, looked up): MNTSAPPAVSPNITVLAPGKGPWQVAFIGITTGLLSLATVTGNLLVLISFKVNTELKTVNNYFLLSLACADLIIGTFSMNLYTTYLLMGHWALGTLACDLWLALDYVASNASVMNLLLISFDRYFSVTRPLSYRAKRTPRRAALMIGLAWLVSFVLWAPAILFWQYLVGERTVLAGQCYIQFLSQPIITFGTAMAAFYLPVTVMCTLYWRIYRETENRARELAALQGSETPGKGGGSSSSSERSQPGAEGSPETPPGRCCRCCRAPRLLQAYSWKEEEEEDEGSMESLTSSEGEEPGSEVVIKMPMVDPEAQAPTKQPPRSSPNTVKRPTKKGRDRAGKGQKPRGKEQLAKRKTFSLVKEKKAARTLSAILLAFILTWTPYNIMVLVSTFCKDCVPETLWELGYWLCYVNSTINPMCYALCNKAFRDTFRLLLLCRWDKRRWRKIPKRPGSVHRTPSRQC
How it was run: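 CHO cells stably expressing human CHRM1, seeded 18 h at 37 C/5% CO2, dye-loaded 1 h at 37 C, then given compound in agonist mode; intracellular calcium fluorescence read kinetically at 1 s intervals. Fifteen concentrations, three independent runs.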

[16] = molecular target: D(2) dopamine receptor (Homo sapiens) (UniProt P14416); experiment: Dopamine D2 receptor (DRD2) small molecule agonists, cell-based qHTS assay (AID 1963594); note: nearly all actives have a fitted effect of over 35% in size; note: potency is the fitted concentration of half-maximal effect
How it was run: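 HEK293 cells stably expressing human DRD2, pre-treated with PDE inhibitor Ro20-1724 (0.1 mM final) and compound 10 min at room temperature, then stimulated with NKH477 (200nM […]) for 30 min. cAMP read by HTRF (665/620 nm).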

[17] = molecular target: 5-hydroxytryptamine receptor 2A (Homo sapiens) (UniProt P28223); experiment: 5-hydroxytryptamine receptor 2A (HTR2A) small molecule antagonists, cell-based qHTS assay (AID 1963586); note: nearly all actives have a fitted effect of over 45% in size; note: potency is the fitted concentration of half-maximal effect
How it was run: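 Antagonist-mode intracellular calcium assay: DOI (4 nM) added after 5 min compound pre-incubation at room temperature to dye-loaded HTR2A-CHO cells. Fluorescence followed for 3 min, sampled every second.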

[18] = molecular target: Muscarinic acetylcholine receptor M1 (Homo sapiens) (UniProt P11229); experiment: Cholinergic receptor muscarinic 1 (CHRM1) small molecule antagonists, cell-based qHTS assay (AID 1963588); note: nearly all actives have a fitted effect of over 40% in size
How it was run: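 CHRM1-CHO calcium-flux assay, antagonist mode. Cells were seeded 18 h, dye-loaded 1 h at 37 C and given compound for 5 min at RT, then acetylcholine was added at 50nM. FDSS fluorescence was read 3 min; 15 concentrations, three runs.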

[19] = molecular target: Beta-2 adrenergic receptor (Homo sapiens) (UniProt P07550); experiment: Adrenergic beta2 receptor (ADRB2) small molecule agonists, cell-based qHTS assay (AID 1963593);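 note: CHO cells stably overexpressing human ADRB2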
How it was run: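 CHO cells stably over-expressing ADRB2 were plated overnight at 37C, then dosed with compounds plus a stimulation mix containing 100uM IBMX and 25uM Ro-20-1724 for 0.5hr at room temperature. cAMP was measured by HTRF competition, 1hr.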
% is set by controls: 0 for no effect and ±100 for the full control effect.

COc1ccc2cc(CCC(C)=O)ccc2c1
inactive: Potency [1] | Potency [2] | Potency [3] | Potency [4] | Potency [5] | Potency [6] | Potency [7] | Potency [8] | Potency [9] | Potency [10] | Potency [11] | Potency [12] | Potency [13]

CCOc1cccc(-n2cc(C(=O)N3CCN(c4cc(C(=O)O)c5ccccc5c4)CC3)nc2-c2ccc(C)cc2)c1
active: Potency [6] 17.4 µM | Potency [7] 24.6 µM | Potency [8] 24.6 µM | Potency [14] 0.0933 µM | Potency [16] 65.5 µM
inactive: Potency [1] | Potency [2] | Potency [3] | Potency [4] | Potency [5] | Potency [15] | Potency [13]

O=[N+]([O-])c1ccc2ncccc2c1
inactive: Potency [1] | Potency [2] | Potency [3] | Potency [4] | Potency [5] | Potency [6] | Potency [7] | Potency [8] | Potency [17] | Potency [18] | Potency [15] | Potency [10] | Potency [12] | Potency [16] | Potency [13]

CCCCCCCC/C=C\CCCCCCCC(=O)NCc1ccc(O)c(OC)c1
inactive: Potency [1] | Potency [2] | Potency [3] | Potency [4] | Potency [5] | Potency [6] | Potency [7] | Potency [8] | Potency [9] | Potency [17] | Potency [14] | Potency [18] | Potency [15] | Potency [11] | Potency [13]

CC1(O)CSC(C)(O)CS1 (stereo not drawn)
inactive: Potency [1] | Potency [2] | Potency [3] | Potency [4] | Potency [5] | Potency [6] | Potency [7] | Potency [8] | Potency [14] | Potency [18] | Potency [15] | Potency [10] | Potency [11] | Potency [12] | Potency [16] | Potency [13]

CN(C)CC/C=C1\c2ccccc2COc2ccccc21
inactive: Potency [1] | Potency [2] | Potency [3] | Potency [4] | Potency [5] | Potency [6] | Potency [7] | Potency [8] | Potency [10] | Potency [11] | Potency [16] | Potency [13]

CCOC(=O)c1ccccc1C(=C1C=C(Br)C(=O)C(Br)=C1)c1cc(Br)c(O)c(Br)c1
inactive: Potency [1] | Potency [2] | Potency [3] | Potency [4] | Potency [5] | Potency [6] | Potency [7] | Potency [14] | Potency [15] | Potency [12] | Potency [16] | Potency [13]

CC(=O)Oc1ccc(C(=C2CCCCC2)c2ccc(OC(C)=O)cc2)cc1
inactive: Potency [1] | Potency [2] | Potency [3] | Potency [4] | Potency [5] | Potency [6] | Potency [8] | Potency [9] | Potency [14] | Potency [18] | Potency [15] | Potency [10] | Potency [11] | Potency [12] | Potency [19] | Potency [16] | Potency [13]

CC(C)(C)c1cc(CO)cc(C(C)(C)C)c1O
inactive: Potency [1] | Potency [2] | Potency [3] | Potency [4] | Potency [5] | Potency [6] | Potency [9] | Potency [17] | Potency [14] | Potency [15] | Potency [12] | Potency [16] | Potency [13]

O=CC=C(c1ccccc1)c1ccccc1
inactive: Potency [1] | Potency [2] | Potency [3] | Potency [4] | Potency [5] | Potency [7] | Potency [8] | Potency [14] | Potency [18] | Potency [15] | Potency [12] | Potency [19] | Potency [16]
active: Potency [17] 42.4 µM

CCCN(C1CCN(C(=O)C2CCNCC2)CC1)[C@@H]1CCc2ccc(OC)cc2C1
active: Potency [17] 37.5 µM | Potency [14] 17.4 µM
inactive: Potency [1] | Potency [2] | Potency [3] | Potency [4] | Potency [5] | Potency [6] | Potency [7] | Potency [8] | Potency [18] | Potency [15] | Potency [12] | Potency [16] | Potency [13]

ClC(Cl)Cl
inactive: Potency [1] | Potency [2] | Potency [3] | Potency [4] | Potency [5] | Potency [6] | Potency [8] | Potency [9] | Potency [10] | Potency [11] | Potency [12] | Potency [16] | Potency [13]

CC(Oc1c(Cl)cccc1Cl)C1=NCCN1 (stereo not drawn)
inactive: Potency [1] | Potency [2] | Potency [3] | Potency [4] | Potency [5] | Potency [7] | Potency [8] | Potency [9] | Potency [17] | Potency [18] | Potency [15] | Potency [10] | Potency [12] | Potency [16] | Potency [13]

[O-][n+]1ccccc1SSc1cccc[n+]1[O-]
active: Potency [3] 4.65 µM | Potency [7] 0.547 µM | Potency [14] 9.28 µM
inactive: activity change [1] 17.2% [at 11.8 µM, active compounds read high] | activation [2] 1.71% [at 15.8 µM] | activation [4] -14.9% [at 13.5 µM] | activation [5] -12.8% [at 13.6 µM] | activity change, negative = cytotoxicity [8] 8.83% [at 13.5 µM] | activation [15] 14.1% [at 15.8 µM] | activation [10] -1.24% [at 19 µM] | activity change, negative = inhibition [12] 11.4% [at 19 µM] | activity change, negative = inhibition [13] -21.1% [at 18.9 µM]

O=C1CCc2ccc(OCCCCN3CCN(c4cccc(Cl)c4Cl)CC3)cc2N1
inactive: Potency [1] | Potency [2] | Potency [3] | Potency [4] | Potency [5] | Potency [6] | Potency [7] | Potency [15] | Potency [11]
